Inconclusive results are not listed. Active and inactive are the calls of the source. Rule for the calls: active = hit-call score of the fitted dose curve at least 0.9, where 1 is the maximum; inconclusive = response in the unintended direction; inactive = score below 0.9.

Read-out in this test: sulfotransferase (SULT2A), SULT2A1 (gene 6822)
Briefly: CLD_SULT2A_24hr: CellzDirect (CLD) Gene Expression Assay for sulfotransferase (SULT2A) at 24 hours (AID 2283694).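 For AC50: potency for increased SULT2A1 mRNA level as induction over DMSO baseline.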 How it is done:
CLD_24hr is a cell-based, multiplexed-readout assay that uses hepatocyte, a human liver primary cell, with measurements taken at 24 hours after chemical dosing in a 96-well plate.CLD_SULT2A_24hr is one of 16 assay component(s) measured or calculated from the CLD_24hr assay. It is designed to make measurements of mRNA induction, a form of inducible reporter, as detected with chemiluminescence signals by Quantitative Nuclease Protection Assay (qNPA) technology.Data from the assay component CLD_SULT2A_24hr was analyzed at the endpoint, CLD_SULT2A_24hr, in the positive analysis fitting direction relative to DMSO as the negative control and baseline of activity. Using a type of inducible reporter, gain-of-signal activity can be used to understand changes in the reporter gene as they relate to the gene SULT2A1. Furthermore, this assay endpoint can be referred to as a primary readout. To generalize the intended target to other relatable targets, this assay endpoint is annotated to the transferase intended target family, where subfamily is sulfotransferase.
Human hepatocyte cultures were treated daily for two consecutive days with fresh dosing solutions containing appropriate concentrations of the 320 ToxCast chemicals (chemical identities were blinded to CellzDirect and other ToxCast collaborators), vehicle control (0.2% DMSO), and positive control inducers as summarized in Table 1. Due to the large number of treatment groups and chemicals examined, the ToxCast chemicals were divided into two groups (spanning two independent cultures of hepatocytes from separate donor preparations (Hu778: ToxCast plates 1 and 2; Hu776: ToxCast plates 3 and 4). Each preparation of human hepatocyte cultures was treated with respective vehicle control, medium only control, set of six positive controls/reference chemicals for the five hepatic receptor pathways, and a subset of eight of the ToxCast chemicals (indoxacarb, pyrithiobac-sodium, norflurazon, cyhalofop-butyl, methomyl, thiram, acetochlor, and propiconazole). These replicate data, coupled with internal replicates designed within the blinded ToxCast chemical library, provided additional data to evaluate interindividual differences between hepatocyte preparations and their potential impact on chemical profiles.Cell morphology and integrity were evaluated using phase-contrast microscopy as an indicator of hepatocyte cell health (Tyson & Green, 1987). Cultures for each treatment group (i.e., media, vehicle [0.2% DMSO], positive control inducers [multiple concentrations], and the ToxCast chemicals [multiple concentrations]) were observed and cell morphology was assessed relative to vehicle control cultures at each harvest time point (0, 6, 24, or 48 h). […] Images were evaluated at the conclusion of the study to assess changes in cell integrity and account for the effects of chemical exposure on uncharacteristic changes in concentration-dependent gene expression profiles. The results from these determinations of apparent cytotoxicity were annotated (yes/no) alongside the corresponding qNPA data for reference.At the conclusion of each treatment period, hepatocyte cultures (96-well) were washed with 1 volume of HBSS, lysed by addition of 25 ul ArrayPlate lysis buffer (HTG, Tucson, AZ), and 70 ul/well of Denaturation Oil, denatured by incubation at 95C for 10 min, and frozen at approximately -70C until analysis by nuclease protection assay (qNPA) (Roberts et al., 2007). For qNPA analysis, cell lysates were thawed at 50C for approximately 30 min, qNPA probes were added, and samples were incubated at 95C for 10 min to begin the detection process by denaturing the target RNA, dissociating the duplexes and secondary structure hybridization. At the conclusion of the hybridization period, S1 nuclease reagent was added to each sample to digest all nonprotected nucleotides at 50C for 60-90 min. […]
Turning to `CCOP(=S)(OCC)SCCSCC`, the result was inactive.
Regarding `COc1cc(OC)nc(Sc2cccc(Cl)c2C(=O)O)n1`, the compound was classed as inactive.
Consider `N#CSCSC#N`, for which the call was inactive.
Consider `CCC(CC)Nc1c([N+](=O)[O-])cc(C)c(C)c1[N+](=O)[O-]`, for which the outcome was inactive.
As for `Cc1ccn2nc(S(=O)(=O)Nc3c(F)cccc3F)nc2n1`, the compound was called inactive.
Consider `C=C(C)[C@H]1Cc2c(ccc3c2O[C@@H]2COc4cc(OC)c(OC)cc4[C@@H]2C3=O)O1`, for which the AC50 was 3.88 µM (active).
With `COc1ccc(C(=CC(=O)N2CCOCC2)c2ccc(Cl)cc2)cc1OC`, the result was inactive.
For `CCCCOC(=O)[C@@H](C)Oc1ccc(Oc2ccc(C#N)cc2F)cc1`, the result was inactive.
On to `CCNc1nc(Cl)nc(NC(C)(C)C#N)n1`, for which the call was inactive.
The same measure, in the same setting: for `CCCCN(CC)c1c([N+](=O)[O-])cc(C(F)(F)F)cc1[N+](=O)[O-]` the value was “inactive”.
Same read-out and setting: for `CCc1cccc(C)c1N(C(=O)CCl)C(C)COC` (stereo not given) the value was “inactive”; for `CC1=NNC(=O)N(/N=C/c2cccnc2)C1`, “inactive”.
On the same count and under the same terms, the value for `CCOC(=O)COc1cc(-c2nn(C)c(OC(F)F)c2Cl)c(F)cc1Cl` was “inactive”; that for `CSc1nnc(C(C)(C)C)c(=O)n1N` was “inactive”.
With `CCOP(=S)(OCC)Oc1ccc([N+](=O)[O-])cc1`, the result was inactive.
Take `CCOP(=S)(OCC)Oc1ccc2c(C)c(Cl)c(=O)oc2c1`: the compound was called inactive.
Turning to `CN1COCN(Cc2cnc(Cl)s2)C1=N[N+](=O)[O-]`, the result was inactive.
Regarding `CC[C@H](C)[C@H]1O[C@]2(C=C[C@@H]1C)C[C@@H]1C[C@@H](C/C=C(\C)[C@@H](O[C@H]3C[C@H](OC)[C@@H](O[C@H]4C[C@H](OC)[C@@H](NC)[C@H](C)O4)[C@H](C)O3)[C@@H](C)/C=C/C=C3\CO[C@@H]4[C@H](O)C(C)=C[C@@H](C(=O)O1)[C@]34O)O2`, the AC50 is 0.336 µM (active).
On to `CSC1=N[C@@](C)(c2ccccc2)C(=O)N1Nc1ccccc1`, for which the call was inactive.
With `C#CC(C)(C)NC(=O)c1cc(Cl)cc(Cl)c1`, the compound was called inactive.
Regarding `CCOP(=S)(Oc1cnc(C(C)(C)C)nc1)OC(C)C` (stereo not given), the outcome was inactive.
Still for that read-out and setting: for `CON=C(C(=O)OC)c1ccccc1CON=C(C)c1cccc(C(F)(F)F)c1` the value was “inactive”; for `FC(F)C(F)(F)OCC(Cn1cncn1)c1ccc(Cl)cc1Cl` (stereo not given), “inactive”.
With `O=C(O)c1cc(Oc2ccc(C(F)(F)F)cc2Cl)ccc1[N+](=O)[O-]`, the result was inactive.
Turning to `C#CCC1=C(C)C(OC(=O)C2C(C=C(C)C)C2(C)C)CC1=O` (stereo not given), the compound was called inactive.
As for `CCOP(=O)(OCC)Oc1cc(C)nc(C(C)C)n1`, the call was inactive.
Still for that read-out and setting: the value for `CCCSP(=O)(OCC)SCCC` was “inactive”.
With `CN(C)[C@@H]1C(=O)C(C(N)=O)=C(O)[C@@]2(O)C(=O)C3=C(O)c4c(O)cccc4[C@@](C)(O)[C@H]3[C@H](O)[C@@H]12`, the compound was classed as inactive.
Turning to `CC(=NC#N)N(C)Cc1ccc(Cl)nc1`, the compound was classed as inactive.
With `CCOP(=O)(NC(C)C)Oc1ccc(SC)c(C)c1` (stereo not given), the compound was called inactive.
The same measure, in the same setting: the value for `COc1cccc(C(=O)NN(C(=O)c2cc(C)cc(C)c2)C(C)(C)C)c1C` was “inactive”.
As for `CCOP(=S)(OCC)OC(Cl)C(Cl)(Cl)Cl` (stereo not given), the result was inactive.
With `C[Si](Cn1cncn1)(c1ccc(F)cc1)c1ccc(F)cc1`, the AC50 was 20 µM (active).
For `CC(C)=CC1C(C(=O)OCN2C(=O)C3=C(CCCC3)C2=O)C1(C)C` (stereo not given), the call was inactive.
Regarding `Nc1nc(N)nc(NC2CC2)n1`, the compound was called inactive.
Consider `CNc1cnn(-c2cccc(C(F)(F)F)c2)c(=O)c1Cl`, for which the result was inactive.
Still for that read-out and setting: the value for `CCc1cccc(CC)c1N(COC)C(=O)CCl` was “inactive”; that for `Cc1nn(-c2cc(NS(C)(=O)=O)c(Cl)cc2Cl)c(=O)n1C(F)F` was “inactive”.
Consider `Nc1c(Cl)cc([N+](=O)[O-])cc1Cl`, for which the result was inactive.
In the case of `CSc1nc(NC(C)C)nc(NC(C)C)n1`, the outcome was inactive.

(Values after PubChem BioAssay (EPA / NIEHS).)
